Results reported in PubChem BioAssay (NCI).
The panel holds about 83,000 compounds, 20% with a hit somewhere; the sample as a whole holds those more often.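 In brief: 96-well plates, 48 h treatment, single concentration, percent growth endpoint.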 Activity calls are given as the source filed them. The calls were made as follows: active = growth percent below 10; inactive = the rest.

system: DU-145 prostate; experiment: NCI-60 one-dose screen, 48 h (100 = growth as untreated, 0 = no growth, -100 = all killed); conditions: 10 µM unless noted

Structure (SMILES)	growth
NC(CCl)=NCC12CC3CC(CC(C3)C1)C2	-42.7% (active)
COc1ccc2c(c1)Nc1ccccc1S2	116% (inactive)
CN1CCCN(C(c2ccccc2)c2ccc(Br)cc2)CC1 (centres undefined)	94.8% (inactive)
CCNc1ncnc2[nH]ncc12	117% (inactive)
CC(C)(CC(=O)O)CC(=O)O	111% (inactive)
CCc1ccccc1C(=O)N(CC)CC	104% (inactive)
COc1cc2c(c(OC)c1OC)-c1ccc(SC)c(=O)cc1[C@@H](NC1OC(CO)C(O)C(O)C1O)CC2 (some centres undefined)	6.12% (active)
O=[N+]([O-])c1c(Cl)ncnc1Cl	110% (inactive)
CCN(C(=O)Nc1ccccc1Cl)c1ccccc1	109% (inactive)
CC(C)(C)CC1(C)NC(=O)NC1=O (centres undefined)	114% (inactive)
O=C(c1ccc(Cl)cc1)N1CCCCC1	115% (inactive)
CC(C)c1ccccc1NC(=O)N1CCC(C(C)C)CC1	112% (inactive)
C=C1SC(=Nc2c(C)cccc2C)N(c2nc(Cl)nc(Cl)n2)C12CCCCC2	108% (inactive)
CCCCCCCCCCCCCCCCOc1ccccc1NC(=O)CC(C)=O	92% (inactive)
O=C(O)CC1=CCCCC1	102% (inactive)
CCOC(=O)c1ccc(Nc2sc(C(=O)c3ccc(Br)cc3)c(N)c2C#N)cc1	10.8% (inactive)
NNc1ncnc2c1ncn2C1OC(CO)C(O)C1O (centres undefined)	19.3% (inactive)
NS(=O)(=O)c1cc(=O)[nH]c(=O)[nH]1	114% (inactive)
CC(C)NC(=O)OCc1c(COC(=O)NC(C)C)c(-c2ccc(Cl)cc2)n2c1CCC2	15% (inactive)

Structure (SMILES)	growth
Cc1ccnc(Nc2nc3ccccc3[nH]2)n1	123% (inactive)
NNc1ncnc2nc[nH]c12	36.6% (inactive)
O=S(=O)(O)c1cccnc1	122% (inactive)
O=C(O)c1cc(I)ccc1O	116% (inactive)
Nc1nc2nnc(-c3ccccc3)c(-c3ccccc3)n2n1	98.8% (inactive)
Nc1cc(N)ncn1	110% (inactive)
Clc1ncnc2nc[nH]c12	91% (inactive)
N=C(N)c1nn(C2OC(CO)C(O)C2O)c2nc[nH]c(=O)c12 (centres undefined)	-49.1% (active)
CCN(CC)CCCC(C)NC(=S)N/N=C(\C)c1ccccn1 (centres undefined)	42.1% (inactive)
C[n+]1c(/C=C\C=C\N2CCCCC2)sc2ccccc21	23.1% (inactive)
S=c1nc2[nH]c3ccccc3c2n[nH]1	102% (inactive)
Cn1c2ccccc2c2nnc(NCCCCO)nc21	103% (inactive)
O=C(NC1CCCCC1)c1ccc(Cl)cc1	103% (inactive)
CNc1ccccc1C(=O)N/N=C/C=C/c1ccccc1	14.9% (inactive)
C[n+]1cc2cc3c(cc2c2ccccc21)OCO3	57.3% (inactive)
CN(C)c1ncnc2c1cnn2C	104% (inactive)
CC(C)(C)NCCC(O)c1cc(C(F)(F)F)nc2c(C(F)(F)F)cccc12 (centres undefined)	73.6% (inactive)
Cc1ccc(NC(=S)N2CCOCC2)cc1C	109% (inactive)

system: K-562 leukemia; experiment: as above; conditions: 10 µM unless noted

Structure (SMILES)	growth
NC(CCl)=NCC12CC3CC(CC(C3)C1)C2	-15.1% (active)
COc1ccc2c(c1)Nc1ccccc1S2	102% (inactive)
CN1CCCN(C(c2ccccc2)c2ccc(Br)cc2)CC1 (centres undefined)	20.3% (inactive)
CCNc1ncnc2[nH]ncc12	119% (inactive)
CC(C)(CC(=O)O)CC(=O)O	107% (inactive)
CCc1ccccc1C(=O)N(CC)CC	106% (inactive)
COc1cc2c(c(OC)c1OC)-c1ccc(SC)c(=O)cc1[C@@H](NC1OC(CO)C(O)C(O)C1O)CC2 (some centres undefined)	4.19% (active)
O=[N+]([O-])c1c(Cl)ncnc1Cl	109% (inactive)
CCN(C(=O)Nc1ccccc1Cl)c1ccccc1	93.9% (inactive)
CC(C)(C)CC1(C)NC(=O)NC1=O (centres undefined)	126% (inactive)
O=C(c1ccc(Cl)cc1)N1CCCCC1	97.2% (inactive)
CC(C)c1ccccc1NC(=O)N1CCC(C(C)C)CC1	99.4% (inactive)
C=C1SC(=Nc2c(C)cccc2C)N(c2nc(Cl)nc(Cl)n2)C12CCCCC2	95.2% (inactive)
CCCCCCCCCCCCCCCCOc1ccccc1NC(=O)CC(C)=O	87.1% (inactive)
O=C(O)CC1=CCCCC1	102% (inactive)
CCOC(=O)c1ccc(Nc2sc(C(=O)c3ccc(Br)cc3)c(N)c2C#N)cc1	12.9% (inactive)
NNc1ncnc2c1ncn2C1OC(CO)C(O)C1O (centres undefined)	30.4% (inactive)
NS(=O)(=O)c1cc(=O)[nH]c(=O)[nH]1	131% (inactive)
CC(C)NC(=O)OCc1c(COC(=O)NC(C)C)c(-c2ccc(Cl)cc2)n2c1CCC2	58.4% (inactive)

Structure (SMILES)	growth
Cc1ccnc(Nc2nc3ccccc3[nH]2)n1	97.8% (inactive)
NNc1ncnc2nc[nH]c12	48.4% (inactive)
O=S(=O)(O)c1cccnc1	105% (inactive)
O=C(O)c1cc(I)ccc1O	114% (inactive)
Nc1nc2nnc(-c3ccccc3)c(-c3ccccc3)n2n1	96.3% (inactive)
Nc1cc(N)ncn1	91.3% (inactive)
Clc1ncnc2nc[nH]c12	90.1% (inactive)
N=C(N)c1nn(C2OC(CO)C(O)C2O)c2nc[nH]c(=O)c12 (centres undefined)	-5.78% (active)
CCN(CC)CCCC(C)NC(=S)N/N=C(\C)c1ccccn1 (centres undefined)	38.7% (inactive)
C[n+]1c(/C=C\C=C\N2CCCCC2)sc2ccccc21	-14.4% (active)
S=c1nc2[nH]c3ccccc3c2n[nH]1	106% (inactive)
Cn1c2ccccc2c2nnc(NCCCCO)nc21	99.7% (inactive)
O=C(NC1CCCCC1)c1ccc(Cl)cc1	96.5% (inactive)
CNc1ccccc1C(=O)N/N=C/C=C/c1ccccc1	8.9% (active)
C[n+]1cc2cc3c(cc2c2ccccc21)OCO3	49.1% (inactive)
CN(C)c1ncnc2c1cnn2C	97% (inactive)
CC(C)(C)NCCC(O)c1cc(C(F)(F)F)nc2c(C(F)(F)F)cccc12 (centres undefined)	64.5% (inactive)
Cc1ccc(NC(=S)N2CCOCC2)cc1C	95.4% (inactive)
